PubChem BioAssay (NCATS)
“And” between values parts separate entries of the source, which are not always exact repeats. Identical values can stand only once. Results filed as inconclusive are left out. The source made the active and inactive calls. Calls follow the shape of the dose curve; as a rule, active = well fitted inhibition curve with a large enough effect; inconclusive = small, poorly fitted or top-dose-only effect; inactive = no such curve, though single readings can be large or run the other way. Positions of bridges follow the written chain, without caps; N, C: chain ends. Non-standard residues stand in square brackets, D forms with d. Residues, ends and D or L forms follow the SMILES beside them. ξ: configuration not given here. *: point of attachment. ξDab(CH2SO3H) = NC(CCNCS(=O)(=O)O)C(=O)O; Octanoyl(6-Me) = CCC(C)CCCCC(=O)*; Dab = NCC[CH](N)C(=O)O
Potency is read from the fitted curve at half-maximal effect.

Assay: Confirmatory screen NINDS Rhodamine qHTS for Zika virus inhibitors (AID 1347161); also: nearly all actives have a fitted effect of over 60% in size
Settings: purified enzyme assay, Rhodamine110 substrate fluorescence, 15 min; series mostly up to 114 µM; activity change, negative = inhibition: at the top concentration
Source text: Avindra Nath, Ph.D., National Institute of Neurological Disorders and Stroke (NINDS), Bethesda, MD
Radhakrishnan Padmanabhan, Ph.D., Georgetown University (GU), Washington D.C.
Zika Virus causes congenital defects, including microcephaly and is associated with Guillain-Barre syndrome, eningoencephalitis and myelitis in infected adult. […] Using a target-based approach, we hope to establish a screening paradigm to uncover novel, cell-active NS2B-NS3 protease (Zika Virus) specific inhibitors from NCATS' collection of small molecules using qHTS.
Four assay panel was created to identify potential Zika Virus inhibitors. Namely, (1) GU unlinked NS2B-NS3 AMC tagged protease qHTS, (2) GU unlinked NS2B-NS3 Rhodamine tagged protease qHTS, (3) NINDS linked NS2B-NS3 AMC tagged protease qHTS, (4) NINDS linked NS2B-NS3 Rhodamine tagged protease qHTS. Active compounds were re-acquired and re-screened to confirm inhibition. Inhibitors were further screened against various confirmatory and counterscreens in dose response format.
Early Translation Branch (ETB)
National Center for Advancing Translational Sciences (NCATS), Rockville, MD
National Institute of Health (NIH), Bethesda, Maryland
For the linked assay, Nath lab (NINDS) provided the purified linked NS2B-NS3 protease which is consists of hydrophilic domain of NS2B linked to the NS3 protease domain by a flexible (-[…]-) linker. Control compound aprotinin is obtained from Thermo Scientific (#78432; Waltham, Massachusetts). Rhodamine110 substrate ([N-Cbz]-Nle-Lys-Arg-Arg-Rhod110-Arg-Arg-Lys-Nle-[N-Cbz]) was purchased from either Genscript or Bachem.
1536-well Protease (Rhodamine110 Substrate) Assay:
Briefly, 3 microL of enzyme (25 nM final concentration), in assay buffer (10 mM Tris-HCl pH 8.0 with 0.01% Tween 20) were dispensed into a 1,536-well solid-bottom black plate (Greiner Bio One, Monroe, NC). Twenty-three nL of compounds (final concentration range 7.28 nM to 114 microM) or control Aprotinin (final concentration range 3.47 nM to 114 microM) were transferred via Wako Pin-tool (Wako Automation, Richmond, VA). Samples were incubated (room temperature, protected from light) for 15 minutes followed by a 1 microL Rhodamine110 substrate addition (1.5 microM final concentration). Plates were then immediately read on a ViewLux High-throughput CCD imager (PerkinElmer, Waltham, MA) equipped with FITC fluorescence optics (480(20) nm excitation, 540(25) nm emission), then incubated (room temperature, protected from light) for 15 minutes (~15% conversion). The change in fluorescence intensity over the 15-minute reaction period was normalized against no-inhibitor and no-enzyme controls and the resulting percent inhibition data were fitted to a 4-parameter Hill equation. Aprotinin was used as intraplate control.
For O=C1OCC2=C1C(c1cccc(Cl)c1)CC(=O)N2c1ccc(C(F)(F)F)cc1 (stereo not given), the “activity change, negative = inhibition” value was 4.51% (inactive).
With O=C1C=CC(=O)c2c(O)c(Cl)c(Cl)c(O)c21 the “activity change, negative = inhibition” value was -26.7% (inactive).
With CCOC(=O)c1ccc(NC(=O)c2nc(SCc3ccccc3F)ncc2Cl)cc1 the “activity change, negative = inhibition” value was 0.477% (inactive).
In the case of CC1CCC2C(=CCC(O)C2(C)C)C1(C)Cc1c(O)cc(CO)c(C=O)c1O (stereo not given), the Potency is reported as 27.3 µM (active).
In the case of Cc1c(C2(c3cc(C(C)C)c(O)c(Br)c3C)OS(=O)(=O)c3ccccc32)cc(C(C)C)c(O)c1Br, the Potency is reported as 5.62 µM (active).
In the case of O=C(OCC#CCSc1nnc(-c2cccc3ccccc23)o1)c1ccc(Cl)c(C(F)(F)F)c1, the “activity change, negative = inhibition” value is reported as -3.71% (inactive).
For O=C(Nc1ccc(C(=O)OCc2cc(=O)n3nc(C4CC4)sc3n2)cc1)c1ccc(F)cc1, the “activity change, negative = inhibition” value was -2.49% (inactive).
In the case of O=C(OCC#CCSc1nnc(-c2cccc3ccccc23)o1)c1ccc(SC(F)(F)F)cc1, the “activity change, negative = inhibition” value is reported as -5.47% (inactive).
In the case of O=C(Nc1ccccc1C(=O)OCc1cc(=O)n2nc(C3CC3)sc2n1)c1cccc(Cl)c1, the “activity change, negative = inhibition” value is reported as -9.41% (inactive).
In the case of C=CC(C)(C)c1[nH]c2ccccc2c1C1=C(O)C(=O)C(c2c[nH]c3c(CC=C(C)C)cccc23)=C(O)C1=O, the Potency is reported as 49.4 µM (active).
In the case of O=c1c(O)c(Br)ccc2c(Br)c(O)c(O)c(O)c12, the Potency is reported as 7.94 µM (active).
For CCC(C)CCCCC(=O)NC(CCNCS(=O)(=O)O)C(=O)NC(C(=O)NC(CCNCS(=O)(=O)O)C(=O)NC1CCNC(=O)C(C(C)O)NC(=O)C(CCNCS(=O)(=O)O)NC(=O)C(CCNCS(=O)(=O)O)NC(=O)C(CC(C)C)NC(=O)C(CC(C)C)NC(=O)C(CCNCS(=O)(=O)O)NC1=O)C(C)O (stereo not given) ({Octanoyl(6-Me)}-[ξDab(CH2SO3H)]T[ξDab(CH2SO3H)][Dab][ξDab(CH2SO3H)]LL[ξDab(CH2SO3H)][ξDab(CH2SO3H)]T; lactam 4-C; configuration not given here), the Potency was 12.6 µM (active).
With COC(=O)c1ccccc1NC(=O)CSc1nc(-c2ccccc2)cc(C(F)(F)F)n1 the “activity change, negative = inhibition” value was -9.07% (inactive).
In the case of O=C(Nc1ccc(C(=O)OCc2cc(=O)n3nc(C4CC4)sc3n2)cc1)c1cccc(F)c1, the “activity change, negative = inhibition” value is reported as -16.5% (inactive).
For Cc1ccc(S(=O)(=O)Nc2cc(SCC(=O)O)c(O)c3ccccc23)cc1[N+](=O)[O-], the Potency was 6.98 µM (active).
With CCc1ccc(S(=O)(=O)Nc2cc3c(C(=O)OCc4ccccc4)c(C)oc3c3ccccc23)cc1 the “activity change, negative = inhibition” value was -15.6% (inactive).
With O=C(COc1ccccc1F)Nc1ccccc1C(=O)OCc1cc(=O)n2nc(C3CC3)sc2n1 the “activity change, negative = inhibition” value was -20% (inactive).
With CCN(Cc1cccc(S(=O)(=O)O)c1)c1ccc(C(=C2C=CC(=[N+](CC)Cc3cccc(S(=O)(=O)O)c3)C=C2)c2ccc(O)cc2S(=O)(=O)O)cc1 the Potency was 3.55 µM (active).
With O=C(Nc1ccc(-c2nc3ccccc3s2)c(O)c1)c1ccc(Br)cc1 the “activity change, negative = inhibition” value was -7.82% (inactive).
With COc1cc(-c2ccc(N=Nc3ccc4c(S(=O)(=O)O)cc(S(=O)(=O)O)c(N)c4c3O)c(OC)c2)ccc1N=Nc1ccc2c(S(=O)(=O)O)cc(S(=O)(=O)O)c(N)c2c1O the Potency was 2 µM (active).
With Nc1c(S(=O)(=O)O)cc(Nc2ccc(Nc3nc(Cl)nc(Nc4ccc(S(=O)(=O)O)cc4)n3)c(S(=O)(=O)O)c2)c2c1C(=O)c1ccccc1C2=O the Potency was 2 µM (active).
With Nc1cc(N)c(N=Nc2ccc(S(=O)(=O)Nc3nccs3)cc2)cc1N=Nc1ccc(S(=O)(=O)Nc2nccs2)cc1 the Potency was 3.55 µM (active).
For Clc1nc2n[nH]nc2nc1Cl, the Potency was 5.62 µM (active).
In the case of Cc1ccc(NC(=O)CSc2ncccc2C(=O)Oc2ccccc2Cl)cc1Cl, the “activity change, negative = inhibition” value is reported as 15.2% (inactive).
For O=C(Nc1c(C(=O)O)oc2ccccc12)c1ccc(C(F)(F)F)cc1, the Potency was 25.1 µM (active).
In the case of O=c1oc2ccccc2cc1-c1nnc(Nc2ccc(Cl)cc2Cl)s1, the Potency is reported as 15.8 µM (active).
With O=C(O)c1cc(NCc2cc(O)ccc2O)ccc1O the Potency was 12.4 µM (active).
With COC(=O)c1ccc(NC(=O)CSc2ccc(-c3sc(-c4ccccc4)nc3C)nn2)cc1 the “activity change, negative = inhibition” value was -13.8% (inactive).
In the case of CC(=O)Oc1cc2c(c(C)c1OC(C)=O)CC=C1[C@@]2(C)CC[C@@]2(C)[C@H]3C[C@](C)(C(=O)O)CC[C@]3(C)CC[C@]12C, the Potency is reported as 3.49 µM (active).
For O=C(NCc1ccc(Oc2ccccc2)cc1)c1nc(-c2cc(Br)c(O)c(Br)c2)no1, the Potency was 2.21 µM (active).
For CN(CC(=O)N(Cc1ccc(C2CCCCC2)cc1)c1ccc(C(=O)O)cc1)S(=O)(=O)c1c(F)c(F)c(F)c(F)c1F, the Potency was 2.78 µM (active).
In the case of CC(C)(O)c1ccccc1CC[C@H](SCC1(CC(=O)O)CC1)c1cccc(/C=C/c2ccc3ccc(Cl)cc3n2)c1, the Potency is reported as 22.4 µM (active).
With O=C(O[C@@H]1Cc2c(O)cc(O)cc2OC1c1ccc(O)c(O)c1)c1cc(O)c(O)c(O)c1 (stereo not given in full) the Potency was 14.1 µM (active).
For CC(NC(=O)C1CCN(S(=O)(=O)c2ccc3nc4c(c(C(=O)O)c3c2)CCCC4)CC1)c1ccccc1 (stereo not given), the “activity change, negative = inhibition” value was -25.1% (inactive).
For O=C(Nc1ccc(C(=O)OCc2cc(=O)n3c4c(sc3n2)CCCC4)cc1)c1ccccc1, the “activity change, negative = inhibition” value was -14.8% (inactive).
In the case of CC(C)c1nn2c(=O)cc(COC(=O)c3ccc(NC(=O)COc4ccccc4)cc3)nc2s1, the “activity change, negative = inhibition” value is reported as 4.33% (inactive).
With O=C(O)Cn1nnc(-c2ccc(OCc3cccc(C(F)(F)F)c3)cc2)n1 the Potency was 8.91 µM (active).
With O=C(Nc1cc(C(=O)Nc2ccc(S(=O)(=O)O)cc2S(=O)(=O)O)cc(C(=O)Nc2ccc(S(=O)(=O)O)cc2S(=O)(=O)O)c1)Nc1cc(C(=O)Nc2ccc(S(=O)(=O)O)cc2S(=O)(=O)O)cc(C(=O)Nc2ccc(S(=O)(=O)O)cc2S(=O)(=O)O)c1 the Potency was 2.24 µM (active) and 2 µM (active).
With Nc1c(N=Nc2ccc([N+](=O)[O-])cc2)c(S(=O)(=O)O)cc2cc(S(=O)(=O)O)c(/C=C/c3ccccc3)c(O)c12 the Potency was 2.82 µM (active).
In the case of CC(C)OC(=O)c1ccc(NC(=O)CSc2nc(-c3cccs3)cc(C(F)(F)F)n2)cc1, the “activity change, negative = inhibition” value is reported as -11.1% (inactive).
